Source: PubChem BioAssay (NCI)
The panel holds about 79,000 compounds, 15% with a hit somewhere; the sample as a whole holds those more often. Activity calls are given as the source filed them. Rule as the data show it: active = growth inhibition above about 70%; inactive = the rest.

Columns and labels:
[1] = NCI Yeast Anticancer Drug Screen. Data for the rad52 strain (AID 147);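 also: 0% = growth of vehicle-treated control cultures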; conditions: S. cerevisiae rad52 mutant growth inhibition, stronger effect = higher value
Procedure, shortened: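 Yeast strain carrying a DNA damage repair alteration was exposed to test compounds. Growth inhibition was measured relative to vehicle-treated controls.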

[2] = NCI Yeast Anticancer Drug Screen. Data for the wt1 strain (AID 149);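 also: 0% = growth of vehicle-treated wt1 cultures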; conditions: S. cerevisiae wt1 strain (SPY 50644) growth inhibition, stronger effect = higher value
Procedure, shortened: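 Growth inhibition read against vehicle controls after compound exposure of the wt1 yeast strain.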

[3] = NCI Yeast Anticancer Drug Screen. Data for the rad50EPP+ strain (AID 151);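 also: 0% = growth of vehicle-treated control cultures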; conditions: S. cerevisiae rad50 mutant strain, stronger effect = higher value
Procedure, shortened: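 Yeast strain carrying rad50 alteration (rad50EPP+) exposed to compounds; growth inhibition measured relative to vehicle-treated controls.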

[4] = NCI Yeast Anticancer Drug Screen. Data for the mgt1 strain (AID 153); conditions: S. cerevisiae mgt1 mutant growth inhibition, stronger effect = higher value
Procedure, shortened: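 Yeast mgt1 strain (DNA repair/cell-cycle alteration panel) exposed to compounds; growth inhibition measured relative to vehicle-treated controls.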

[5] = NCI Yeast Anticancer Drug Screen. Data for the rad50 strain (AID 155);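 also: 0% = growth of vehicle-only cultures of the same strain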; conditions: S. cerevisiae rad50 strain growth inhibition, stronger effect = higher value
Procedure, shortened: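 Readout: growth inhibition relative to vehicle-treated cultures. Compound exposure was carried out in a genetically defined yeast strain deficient in DNA damage repair.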

[6] = NCI Yeast Anticancer Drug Screen. Data for the rad14 strain (AID 159);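 also: 0% = growth of vehicle-treated control cultures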; conditions: S. cerevisiae rad14 strain growth inhibition, stronger effect = higher value
Procedure, shortened: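 Growth inhibition vs vehicle controls; genetically altered yeast strain (DNA damage repair defect) treated with test compounds.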

[7] = NCI Yeast Anticancer Drug Screen. Data for the sgs1 mgt1 strain (AID 161);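 also: 0% = growth of cultures given vehicle only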; conditions: S. cerevisiae sgs1 mgt1 strain, stronger effect = higher value
Procedure, shortened: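 Growth of a repair-deficient yeast mutant was monitored after compound treatment and expressed as inhibition relative to vehicle-treated cultures.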

[8] = NCI Yeast Anticancer Drug Screen. Data for the CLN2oe strain (AID 163);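 also: 0% = growth of vehicle-only control cultures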; conditions: S. cerevisiae CLN2oe strain, stronger effect = higher value
Procedure, shortened: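 Yeast cells carrying a defined cell-cycle control alteration were exposed to test compounds. Growth inhibition was scored against vehicle-treated control cultures.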

[9] = NCI Yeast Anticancer Drug Screen. Data for the cln2 rad14 strain (AID 165);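 also: 0% = growth equal to vehicle treated cultures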; conditions: S. cerevisiae cln2 rad14 strain, stronger effect = higher value
Procedure, shortened: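 Yeast carrying cln2 and rad14 alterations (cell cycle control and DNA damage repair) were exposed to compounds. Growth inhibition was measured against vehicle-treated controls.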

[10] = NCI Yeast Anticancer Drug Screen. Data for the bub3 strain (AID 167); conditions: S. cerevisiae bub3 mutant strain, stronger effect = higher value
Procedure, shortened: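 Readout: yeast growth inhibition, expressed relative to vehicle-only wells. The test organism is a mutant strain from a panel with lesions in DNA repair or checkpoint genes.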

[11] = NCI Yeast Anticancer Drug Screen. Data for the mlh1 strain (AID 171);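 also: 0% = growth of vehicle-treated control cultures of the same strain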; conditions: S. cerevisiae mlh1 strain growth inhibition, stronger effect = higher value
Procedure, shortened: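 Yeast carrying a defined genetic alteration in DNA damage repair or cell cycle control were exposed to test compounds. Growth inhibition was measured relative to vehicle-treated controls.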

[12] = NCI Yeast Anticancer Drug Screen. Data for the sgs1 strain (AID 173);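 also: 0% = growth of vehicle-only control cultures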; conditions: S. cerevisiae sgs1 mutant, stronger effect = higher value
Procedure, shortened: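 Yeast mutant strains carrying defined defects in DNA damage repair or cell cycle control were exposed to test compounds. Growth inhibition was scored against vehicle-treated controls.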

[13] = NCI Yeast Anticancer Drug Screen. Data for the mlh1 rad18 strain (AID 175); conditions: S. cerevisiae mlh1 rad18 strain growth inhibition, stronger effect = higher value
Procedure, shortened: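 Growth inhibition of the yeast strain was measured after compound exposure and expressed relative to vehicle-treated controls. The strain carries defined defects in DNA damage repair.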

[14] = NCI Yeast Anticancer Drug Screen. Data for the rad18 strain (AID 177); conditions: S. cerevisiae rad18 mutant growth inhibition, stronger effect = higher value
Procedure, shortened: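 Yeast carrying a defined DNA damage repair alteration were exposed to compounds. Growth inhibition was expressed relative to vehicle-treated controls.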

[15] = NCI Yeast Anticancer Drug Screen. Data for the mec2-1 strain (AID 157); conditions: S. cerevisiae mec2-1 strain, stronger effect = higher value
Procedure, shortened: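 mec2-1 yeast strain, carrying an alteration in DNA damage repair or cell cycle control, was exposed to compounds; growth inhibition was measured relative to vehicle-treated controls.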

[16] = NCI Yeast Anticancer Drug Screen. Data for the wt2 strain (AID 169);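 also: 0% = growth of vehicle-treated yeast cultures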; conditions: S. cerevisiae wt2 strain growth inhibition, stronger effect = higher value
Procedure, shortened: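 Yeast cells were exposed to test compounds, and growth inhibition was measured relative to vehicle-treated controls.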

[17] = at 5.0 µM (retest, dose inferred, filed as 0.5)
[18] = at 50.0 µM (retest, dose inferred, filed as 5.0)

Measured: growth inhibition

Oc1cccc2c(Cl)ccnc12
inactive: [1]; at 1.2 µM 42% | [2]; at 1.2 µM 47% | [2]; at 11.0 µM 38% | [4]; at 1.2 µM 41% | [5]; at 1.2 µM 43% | [6]; at 1.2 µM 37% | [7]; [17] -5% | [8]; at 1.2 µM 52% | [9]; [17] 43% | [10]; at 1.2 µM 32% | [10]; at 3.7 µM 54% | [11]; at 1.2 µM 27% | [12]; at 1.2 µM 36% | [14]; at 1.2 µM 33%
active: [1]; at 3.7 µM 99% | [1]; at 11.0 µM 99% | [1]; at 33.0 µM 95% | [1]; at 100.0 µM 98% | [2]; at 3.7 µM 98% | [2]; at 33.0 µM 97% | [2]; at 100.0 µM 99% | [3]; at 1.2 µM 83% | [3]; at 3.7 µM 102% | [3]; at 11.0 µM 81% | [3]; at 33.0 µM 97% | [3]; at 100.0 µM 97% | [4]; at 3.7 µM 99% | [4]; at 11.0 µM 98% | [4]; at 33.0 µM 95% | [4]; at 100.0 µM 98% | [5]; at 3.7 µM 100% | [5]; [17] 99% | [5]; at 11.0 µM 98% | [5]; at 33.0 µM 97% | [5]; [18] 99% | [5]; at 50.0 µM 91.5% | [5]; at 100.0 µM 97% | [6]; at 3.7 µM 99% | [6]; at 11.0 µM 99% | [6]; at 33.0 µM 96% | [6]; at 100.0 µM 98% | [7]; [18] 99% | [7]; at 50.0 µM 93.8% | [8]; at 3.7 µM 96% | [8]; at 11.0 µM 97% | [8]; at 33.0 µM 93% | [8]; at 100.0 µM 97% | [9]; [18] 99% | [9]; at 50.0 µM 91.8% | [10]; [17] 93% | [10]; at 11.0 µM 98% | [10]; at 33.0 µM 92% | [10]; [18] 100% | [10]; at 50.0 µM 92.8% | [10]; at 100.0 µM 97% | [11]; at 3.7 µM 99% | [11]; at 11.0 µM 98% | [11]; at 33.0 µM 97% | [11]; at 100.0 µM 99% | [12]; at 3.7 µM 99% | [12]; at 11.0 µM 99% | [12]; at 33.0 µM 96% | [12]; at 100.0 µM 98% | [13]; [17] 100% | [13]; [18] 99% | [13]; at 50.0 µM 91% | [14]; at 3.7 µM 98% | [14]; at 11.0 µM 97% | [14]; at 33.0 µM 92% | [14]; at 100.0 µM 97%

Cc1ccc(N)c(S)c1
inactive: [1]; at 1.2 µM -56% | [1]; at 3.7 µM -52% | [1]; at 11.0 µM -12% | [2]; at 1.2 µM -23% | [2]; at 3.7 µM -29% | [2]; at 11.0 µM -19% | [3]; at 1.2 µM -49% | [3]; at 3.7 µM -39% | [4]; at 1.2 µM -11% | [4]; at 3.7 µM -13% | [4]; at 11.0 µM 15% | [15]; at 1.2 µM -24% | [15]; at 3.7 µM -15% | [15]; [17] -19% | [15]; at 11.0 µM -9% | [15]; at 50.0 µM 36.3% | [6]; at 1.2 µM -43% | [6]; at 3.7 µM -36% | [6]; at 11.0 µM -22% | [6]; at 33.0 µM 55% | [7]; [17] -1% | [7]; [18] 36% | [8]; at 1.2 µM -15% | [8]; at 3.7 µM -3% | [8]; at 11.0 µM 13% | [9]; [17] 35% | [9]; [18] 63% | [9]; at 50.0 µM -1.5% | [10]; at 1.2 µM -35% | [10]; at 3.7 µM -11% | [10]; [17] 15% | [10]; at 11.0 µM 48% | [16]; at 1.2 µM -48% | [16]; at 3.7 µM -25% | [16]; at 11.0 µM -4% | [11]; at 1.2 µM -19% | [11]; at 3.7 µM -3% | [11]; at 11.0 µM 26% | [12]; at 1.2 µM -29% | [12]; at 3.7 µM -34% | [12]; at 11.0 µM 14% | [13]; [17] 20% | [14]; at 1.2 µM -48% | [14]; at 3.7 µM -37% | [14]; at 11.0 µM -22% | [14]; at 33.0 µM 42%
active: [1]; at 33.0 µM 88% | [1]; at 100.0 µM 97% | [2]; at 33.0 µM 75% | [2]; at 100.0 µM 99% | [3]; at 11.0 µM 76% | [3]; at 33.0 µM 95% | [3]; at 100.0 µM 91% | [4]; at 33.0 µM 98% | [4]; at 100.0 µM 99% | [15]; at 33.0 µM 96% | [15]; [18] 75% | [15]; at 100.0 µM 98% | [6]; at 100.0 µM 96% | [7]; at 50.0 µM 80.3% | [8]; at 33.0 µM 93% | [8]; at 100.0 µM 99% | [10]; at 33.0 µM 98% | [10]; [18] 92% | [10]; at 50.0 µM 81.5% | [10]; at 100.0 µM 98% | [16]; at 33.0 µM 93% | [16]; at 100.0 µM 99% | [11]; at 33.0 µM 98% | [11]; at 100.0 µM 97% | [12]; at 33.0 µM 98% | [12]; at 100.0 µM 98% | [13]; [18] 95% | [13]; at 50.0 µM 92.2% | [14]; at 100.0 µM 90%
